# According to the supplement of paper PMC6555819:
# Test system: VDR:RXRa (NR concentration 270 nM, RXRa partner concentration 90 nM)
# Test: PBM binding z-score (relative to random genomic background probes); higher = stronger binding; sequences stand for … in GC…GCGATTGACAGCGTAGAATGAAGG
# Procedure: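 Protein-binding microarray (Agilent 4x180K custom design, double-stranded 60-nt probes: 5' GC cap, 34-nt variable region, 24-nt constant primer region; full probe sequence given). Purified or IVT nuclear receptor:RXRα heterodimers (3:1 NR:RXRα, mostly 270:90 nM) or homodimers were incubated for 1 h in PBS with 2% milk and no ligand, then detected with Alexa488 antibodies. Fluorescence from o1-orientation probes (~5 replicates averaged) was converted to z-scores against 500 random hg19 background probes. Variable regions are seed direct-repeat (DR0–DR5) sites, all their single-nucleotide variants and half-site ablations.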
row,Sequence,PBM binding z-score
1,TCTTGTATATCAAAGGTTAAGAAAGCCGAAGCCT,1.91
2,TAGCCAAGGTCATTGGGCCAGTATAGTACGCATC,4.87
3,CCTCCTGGGCCAAAGGTCATTGATTCCAATGCTC,4.75
4,CAGCCTGGGTCAGGGCCAGTATAGGAGGAACGTT,0.152
5,TCTAGCAGTCCAGAGGGTCACTCAAGAGGTACGG,1.69
6,CGTCCAAGGTCAAGGTCAGTGCAAGAGACTCGAA,5.5
7,TCATATAGGTAGAGGTGAAAGTCGAACGATATGA,0.794
8,ACTTACGGGGCAACGAGGTTATAGCACGCGTATA,5.28
9,TCTTATAGATCAGCAGGTTAAGAAAGCTGGCCAA,0.455
10,GTACCAAGGTGAATAGGTCGTTGAAGAGTAGGCG,1.01
11,AGTCAAAGCTCATCTAGGTAACGTAAGATATGCT,-0.215
12,ACTTACGGGTCAACGAGGTTTTAGCACGCGTATA,6.69
13,TCATATAGGTAAACAGGTGAAACTCCGTAAGTTA,1.19
14,CGTCCGAGGTCAGAGAGGTCAGTGAATGCCGAGT,7.89
15,GGAACGAGGGCAAAGTTTATAGCATCTGTCGACG,1.92
16,TCTAGTTGGTCACGGAGGTAACACACGACGGGTA,1.03
17,TCTTGTAGATCAAAGGTTAAGTAAGCCGAAGCCT,2.04
18,CACACTAGGTCACGAAAGGTCAAAGTCGAATGAC,7.02
19,CCTACGGGGCCATCAGGTCATTGATATCAACGTT,3.06
20,GCTGCTAGGTCAACTGATGGTCAGCCAAAGCTCG,1.58

row,Sequence,PBM binding z-score
1,CAAACTAGGTCCCAGAGGTCAAAGTCCGTGCGTA,5.88
2,TCTAGTAGTTGATTAGGGCAACCGAAACAGCGGA,0.217
3,TCATATAGGTAAAGGCGAAAGTCGAACGATATGA,0.324
4,CCTACTGGGCCAAGAAGGTCATTGATGCCGATAA,3.97
5,CCTACTGGGCCACGAAAGGTCATTGATTCAGTGA,4.21
6,CCAACTGGGGCATAAGGTTACCATAAGCCAGCCC,0.316
7,TCTCGGAGGAGACGAAGGTCAGAGCTTTCCAGAG,0.483
8,GATACAGTGTCAGCTAGAGGCCAGAGTATGGAAA,-0.468
9,ACTATTAGTTGACACGAGGGCAACCGATAGGTTG,1.4
10,ACAGACAGGTGATGAACGTAACTCAGGCTATCAT,-0.0512
11,TGTCAAAGTTCAAAGGTAACGTAAGTATCCACAC,5.1
12,AGAATGAGGTTATACGTAGATCGGGGAAGAAAGT,1.43
13,CCTACTGGGCCATCATGTCATTGATATCAACGTT,0.0429
14,TCTTGTACATCAAGCAGGTTAAGAAAGCCTGAGT,0.528
15,CCTACTGGGCCACGAAAGGTCAATGATTCAGTGA,3.4
16,CCTCGGGGGACAACAGGAGGTCAGAGCTGCCAGA,2.71
17,ATCGGAAGGTCGTGAGGTGAGTATACAGAAAGGC,2.1
18,GCGACTGGGGCAAAGCAGGTTACTATAAGGTTGG,0.0986
19,CAAACTAGGTCAAGAGGTCAGAGTCCGCTTCCCG,4.89
20,AGAATGAGGTTATTAAGATCGGGGAATTGCGGTC,1.98
